Assay results reported in PubChem BioAssay AID1851 (National Center for Advancing Translational Sciences (NCATS), 2009).
In all, about 16,000 compounds went through this assay and about 2,600 (16%) were called active. About 20% were inconclusive and are not listed. These entries were drawn from the full list. A number with no mark means an inactive call. Calls come from the whole dose curve; as a rule, active = well fitted curve in the direction sought with a large enough effect; inconclusive = small, poorly fitted or top-dose-only effect, or effect the other way; inactive = no such curve, though single readings can be large or run the other way.

biological target: Cytochrome P450 2D6 (Homo sapiens) (UniProt P10635); test: Cytochrome panel assay with activity outcomes; conditions: recombinant CYP, pro-luciferin dealkylation, luminescence, p450-cyp2d6; series mostly up to 57.1 µM
Sequence (P10635 whole entry, looked up): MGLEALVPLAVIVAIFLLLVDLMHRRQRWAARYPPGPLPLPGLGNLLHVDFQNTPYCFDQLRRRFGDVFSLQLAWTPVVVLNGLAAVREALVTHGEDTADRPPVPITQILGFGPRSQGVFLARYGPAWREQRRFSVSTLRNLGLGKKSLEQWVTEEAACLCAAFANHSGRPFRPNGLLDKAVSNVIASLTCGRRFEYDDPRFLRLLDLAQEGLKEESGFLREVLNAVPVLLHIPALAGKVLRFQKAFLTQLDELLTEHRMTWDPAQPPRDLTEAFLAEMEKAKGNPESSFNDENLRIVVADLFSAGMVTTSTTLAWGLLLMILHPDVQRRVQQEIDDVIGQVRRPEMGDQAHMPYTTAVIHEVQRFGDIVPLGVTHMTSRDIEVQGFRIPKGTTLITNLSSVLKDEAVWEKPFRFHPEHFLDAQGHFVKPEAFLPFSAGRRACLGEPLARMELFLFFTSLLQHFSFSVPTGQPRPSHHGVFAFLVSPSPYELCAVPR
% is set by controls: 0 for no effect and ±100 for the full control effect.

Structure (SMILES) | AC50 | activity, negative = inhibition
Cc1ccc(CN(C(=O)c2cc3ccccc3oc2=O)C2CCS(=O)(=O)C2)cc1 (stereo unspecified) | inactive | –
Fc1ccc(-c2csc(N3CCC(c4ccccc4)C3)n2)cc1 (stereo unspecified) | inactive | –
C[C@@H](C(=O)Nc1ccc2ccccc2c1)[C@H]1C[C@]1(C)[C@H](NS(=O)(=O)c1ccc2ccccc2c1)c1ccccc1 | 3.16 µM (active) | –
O=C(Oc1ccccc1)N1CCC2(CC1)CN(c1ccccc1)C2 | inactive | –
Cn1c(=O)c(-c2cc(F)cc(F)c2)nc2cncnc21 | inactive | –
CCNc1ncc2nc(-c3cccc(C#N)c3)c(=O)n(CCC#N)c2n1 | 0.0316 µM (active) | –
Cc1cccc2cc(=O)[nH]c(C)c12 | inactive | –
Cc1noc(C)c1-c1nc(Nc2ccc(F)cc2)c2ccccc2n1 | inactive | –
COc1ccc(NC(=O)CSc2nc(-c3ccc(C)cc3)cc(C(F)(F)F)c2C#N)cc1 | inactive | –
O=C(O)Cc1cccnc1 | – | 16.4% [at 11.4 µM]
O=P(O)(O)CCP(=O)(c1ccccc1)c1ccccc1 | inactive | –
Cc1ccc(S(=O)(=O)N/N=C/c2cccn2-c2ccc(Cl)cc2)cc1 | inactive | –
COc1ccccc1CN1CCC2(CCNCC2)CC1 | 0.0316 µM (active) | –
CN(C)S(=O)(=O)Nc1ccccn1 | – | -5.07% [at 11.4 µM]
COc1ccccc1CNc1cc(-c2cccnc2)ncn1 | 5.01 µM (active) | –
COC(=O)N1CCC2(CCCN(C(=O)Nc3cccc(F)c3)C2)CC1 | inactive | –
CC1(C)[C@@H]2CC[C@]1(CC(=O)O)[C@H](Cl)C2 | – | 6.22% [at 11.4 µM]
CCCCCCCCCCCCCCCC[N+](C)(C)CCN(Cc1ccc(OC)cc1)c1ncccn1 | 12.6 µM (active) | –
CC1(C)NC(=O)N(c2ccc([N+](=O)[O-])c(C(F)(F)F)c2)C1=O | inactive | –
CCCCOC(=O)CSCC(=O)Nc1cc(C)on1 | inactive | –
CCOc1cc(/C=C2/C(=O)N(c3ccccc3)N=C2C)ccc1OC(=O)c1ccco1 | inactive | –
CC(=O)c1cccc(NC(=O)c2csc(-n3nc(C)cc3C(F)(F)F)n2)c1 | inactive | –
CC1(C)O[C@@H]2O[C@H]([C@H](O)CO/N=C3/[C@H]4O[C@@H]4[C@@H](O)[C@H]4[C@H]3CCn3c(=O)n(-c5ccccc5)c(=O)n34)[C@@H](O)[C@@H]2O1 | – | 7.2% [at 11.4 µM]
CCOC(=O)C(C)CC(C)C(=O)N1CCOCCN(C(=O)C(C)CC(C)C(=O)OCC)CCOCC1 (stereo unspecified) | inactive | –

Structure (SMILES) | AC50 | activity, negative = inhibition
O=c1cnc2cnc(Oc3ccccc3)nc2n1CCc1ccccc1 | inactive | –
O=S(=O)(c1cccc2nsnc12)N1CCCC1 | inactive | –
CC(=O)N1CCC2(CCN(Cc3nccs3)CC2)CC1 | inactive | –
COc1ccc(-c2ccc(N)[n+](CCCC(=O)O)n2)cc1 | inactive | –
COc1ccccc1Nc1nc(-c2sc(NC(=O)c3ccc([N+](=O)[O-])cc3)nc2C)cs1 | inactive | –
CC(=O)[C@H](C(=N)C#N)C(=O)Nc1ccccc1 | – | 5.49% [at 11.4 µM]
CC(=O)OC[C@H]1O[C@@H](O/N=C(\C)CCC(=O)OC[C@@H]2O[C@H](C#Cc3ccccc3)C=C[C@@H]2Oc2ccc(C)cc2)[C@H](OC(C)=O)[C@@H](OC(C)=O)[C@H]1OC(C)=O | 3.98 µM (active) | –
CC(C)(C)NC[C@H](O)COc1cccc2[nH]c(=O)[nH]c12 | inactive | –
CCCC1(C(=O)OC)C=C2C(=C(C)C(=O)C2C)CN1 (stereo unspecified) | inactive | –
CCOc1ccc(NC(=S)N(Cc2ccc(Cl)cc2)Cc2ccco2)cc1 | 7.94 µM (active) | –
Cc1c(NCc2cc(Cl)ccc2O)c(=O)n(-c2ccccc2)n1C | 6.31 µM (active) | –
Nc1ccc(-c2nc3c(Cl)c(N)ccc3[nH]2)cc1 | inactive | –
CCOc1cc(/C=N/NC(=O)CN2CCCCC2)ccc1OCc1ccccc1 | inactive | –
CCOc1ccc(N(CCC#N)S(=O)(=O)c2ccc(OC)cc2)cc1 | inactive | –
COc1ccc(NC(=O)C2(c3ccc(NC(=O)c4ccc(C)cc4)cc3)CCCC2)cc1 | inactive | –
Cc1cnc(CNc2nc(-c3ccc4c(c3)OCO4)nc3ccccc23)cn1 | 15.8 µM (active) | –
COc1cc(NC(=O)c2cc3nc(-c4ccccc4)cc(-c4ccccc4)n3n2)cc(OC)c1OC | inactive | –
NC(=O)c1nnn(Cc2cc(Cl)c(C(=O)c3ccc(Cl)cc3)c(Cl)c2)c1N | – | -20.8% [at 11.4 µM]
O=C(CN1C(=O)C2C3C=CC(C3)C2C1=O)Nc1ccc(C(=O)O)cc1 (stereo unspecified) | inactive | –
Cc1oc(-c2ccccc2F)nc1CSCC(=O)NCc1ccc2c(c1)OCO2 | 2.24 µM (active) | –
COc1ccc(-n2c(=O)c(C)nc3cnc(Nc4ccccc4)nc32)cc1 | inactive | –
Clc1ccccc1-c1nc(NC2CCNCC2)c2ccccc2n1 | inactive | –
CC(C)=CCC/C(C)=C/CO/N=C1/C[C@@H](O)[C@@H](O)[C@@H]2[C@@H]3C(=O)N(Cc4ccc5c(c4)OCO5)C(=O)[C@H]3CC[C@H]12 | – | -10.1% [at 11.4 µM]
CO[C@H]1[C@@H](OC(N)=O)[C@H](O)[C@@H](Oc2ccc3c(O)c(NC(=O)c4ccc(O)c(CC=C(C)C)c4)c(=O)oc3c2C)OC1(C)C | inactive | –

Structure (SMILES) | AC50 | activity, negative = inhibition
Cc1cc(Br)ccc1NCc1ccccn1 | 15.8 µM (active) | –
CCOc1cc(S(=O)(=O)N(Cc2ccccc2)Cc2ccccc2)c(OCC)cc1-n1cnnn1 | inactive | –
CCOC(=O)c1c(C)nc2sc3c(=O)n(-c4ccc(C(C)=O)cc4)nnc3c2c1-c1ccc(Cl)cc1 | inactive | –
OC[C@@H]1O[C@@H](N2CCN([C@@H]3O[C@@H](CO)[C@@H](O)[C@H](O)[C@H]3O)CC2)[C@@H](O)[C@H](O)[C@H]1O | – | -3.98% [at 11.4 µM]
CN(C)N1C(N)=C(C#N)C(c2cccnc2)C2=C1CC(C)(C)CC2=O (stereo unspecified) | inactive | –
C[N+]1(C)CCC(OC(=O)C(c2ccccc2)c2ccccc2)CC1 | inactive | –
O=C(c1cc(C(F)(F)F)cc(C(F)(F)F)c1)N1CCC[C@@]2(CCN(Cc3ccccc3)C2)C1 | 10 µM (active) | –
N#Cc1c(SCC(N)=O)nsc1SCc1ccccc1Cl | inactive | –
CN1CCN(c2nc3c(c(=O)n(C)c(=O)n3C)n2C)CC1 | – | 6.17% [at 11.4 µM]
Cc1ccc(CNC(=O)C2CCCN2C(=O)NCc2ccccc2)cc1 (stereo unspecified) | inactive | –
CCNC(=S)N1CC(C)OC(C)C1 (stereo unspecified) | inactive | –
N=C(N)SCCSC(=N)N | – | 5.17% [at 11.4 µM]
C[C@@H]1CCC[C@H](C)N1 | inactive | –
O=C(O)c1c(Br)c(Br)c(Br)c(Br)c1C1c2ccc(O)cc2Oc2cc(O)ccc21 | – | -6.23% [at 11.4 µM]
O=C(O)C(Cl)(c1ccccc1)c1ccccc1 | – | 6.11% [at 11.4 µM]
O=C(O)c1cc(N=Nc2ccc([N+](=O)[O-])cc2)ccc1O | – | -8.54% [at 11.4 µM]
CCN1C(=O)[C@H]2[C@H]3[C@H](O)[C@H](O)C/C(=N/OC[C@@H](O)[C@H]4O[C@H]5OC(C)(C)O[C@H]5[C@@H]4O)[C@@H]3CC[C@@H]2C1=O | – | 7.29% [at 11.4 µM]
CC(=O)c1cnc2c(C(=O)O)cnn2c1C | inactive | –
CCCCNc1ccc(C(=O)OCCOCCOCCOCCOCCOCCOCCOCCOCCOC)cc1 | – | -0.114% [at 25.6 µM]
O=C(NNc1nc2ccccc2s1)c1ccccc1F | inactive | –
N[C@@H](Cc1cccc([N+](=O)[O-])c1)C(=O)O | – | 1.07% [at 11.4 µM]
O=C(NNS(=O)(=O)c1ccccc1)c1cccnc1 | – | 14.2% [at 11.4 µM]
Cc1noc(C)c1-c1nc(N2CCOCC2)c2ccccc2n1 | inactive | –
